Assay outcomes: PubChem BioAssay, National Center for Advancing Translational Sciences (NCATS)
HT1080 IDH1KD tx – toxicity to HT-1080 IDH1 knockdown cells (counter line). HT-1080 IDH1 knockdown viability, ATP luminescence, 48 h. Potency, µM (top dose mostly 46.1 µM), for inactives: at the highest dose activity, negative = toxicity, most hits filed as cytotoxic. 360,000 tested, 2% active. AID 686971;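 note: potency is the fitted concentration of half-maximal effect; 0% = DMSO wells and -100% = cell-free medium wells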
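Cytotoxicity counter-line: IDH1KD HT-1080, 48 h, CellTiter-Glo. Curves classed by r2, magnitude and activity.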
DT40 TDP1 no CPT – qHTS for Inhibitors of human tyrosyl-DNA phosphodiesterase 1 (TDP1): qHTS in cells in absence of CPT; AID 686978, 2013; Potency, µM (doses to about 46.2 µM), without a hit: at the highest dose activity change, negative = growth inhibition, actives largely listed as inhibitors; DT40 Tdp1-/- hTDP1 cells, no CPT, ATP luminescence, 48 h; 420,000 tested, 15% active; note: potency is the fitted concentration of half-maximal effect; nearly all actives have a fitted effect of over 55% in size
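Seeded 400 DT40-hTDP1 cells/well (vehicle DMSO, no 20 nM CPT); pinned compounds; ≥48 hr at 37 °C; CellTiter-Glo luminescence as viability measure.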
HT1080NT lethal – kills 2HG-producing HT-1080-NT fibrosarcoma cells; HT-1080-NT fibrosarcoma viability, CellTiter-Glo ATP luminescence, 48 h; Potency, µM (series often up to 46.1 µM), without a hit: top-dose activity, negative = less viability, hits mostly cytotoxic; 360,000 tested, 1.6% active; AID 686970;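 note: NT is the 2HG producing partner of a matched IDH1 knockdown line; potency is the fitted concentration of half-maximal effect; 0% = DMSO-treated cells and -100% = media-only wells without cells; nearly all actives have a fitted effect of over 55% in size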
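Fibrosarcoma NT cells, 750 per well in 5% FBS RPMI, were exposed to compound for 48 hours. Viability: CellTiter-Glo luminescence.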
DT40 TDP1 CPT – growth inhibition of DT40 Tdp1-/-;hTDP1 cells with camptothecin (screen for TDP1 inhibitors); chicken DT40 Tdp1-/-;hTDP1 cells + 20 nM CPT, ATP luminescence, 48 h; Potency, µM (titrated, usually from 46.2 µM), without a hit: at the highest dose activity change, negative = growth inhibition, hits mostly inhibitors; 420,000 tested, 12% active; AID 686979; note: potency is the fitted concentration of half-maximal effect; nearly all actives have a fitted effect of over 55% in size
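Chicken DT40 Tdp1-/- cells stably complemented with human TDP1 were seeded at 400 cells/well in medium containing 20 nM camptothecin, exposed to pin-transferred compounds, and grown at 37 °C for at least 48 hr. Viability was read as ATP luminescence.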
IL1B secr inh – inhibitors of inflammasome signaling (IL-1 beta secretion); AID 743279; 360,000 tested, 4.7% active; activity change, % at 57.5 µM; THP-1 LPS/ATP IL-1B secretion, AlphaLISA, 16 h; stronger effect = lower value; in the data active = activity change below about -50%; inconclusive = mostly about -30% to -49%
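THP-1 cells pretreated 1 hr with compounds (up to 57.5 uM final), then stimulated with LPS (250 ng/mL final) plus ATP (1.25 mM final); secreted IL-1B measured by AlphaLISA after 16 hr, decreased signal indicating inhibition.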
* = called active by the depositor; u = inconclusive; x = not tested or not shown; ! = not active in a repeat; [ ] = dose if it differs, or a comment. Only some compounds are listed: those with a hit (about 19% of all), similar ones and a draw of the others. Unless noted, calls come from the whole dose curve; as a rule, active = well fitted curve in the direction sought with a large enough effect; inconclusive = small, poorly fitted or top-dose-only effect, or another doubt; inactive = no such curve, though single readings can be large; an effect the other way counts as inactive or inconclusive. Unless noted, % is set by controls: 0 for no effect and ±100 for the full control effect.

SMILES	HT1080 IDH1KD tx	DT40 TDP1 no CPT	HT1080NT lethal	DT40 TDP1 CPT	IL1B secr inh
COC(=O)C1=C(c2cc3ccccc3s2)C[C@@H]2CC[C@H]1N2C(=O)NC1CCCCC1	-21.6%	u	-12.3%	18.4µM*	-14.5
Cc1cccc(N2CCN(Cc3ccc4c(c3)OCO4)CC2)c1C	u	u	-26.6%	u	10.6
CC(c1nc2ccccc2c(=O)[nH]1)N(C)CCOc1ccc(Cl)cc1 (stereo not drawn)	5.7%	18.4µM*	0.0%	20.6µM*	4.9
CC[C@]1(O)CC[C@H]2[C@@H]3CCC4=CCCC[C@@H]4[C@H]3CC[C@@]21C	x	5.31µM*	x	7.5µM*	x
COc1ccc2c(C(=O)c3ccc(Cl)cc3)c(C)n(CC(=O)O)c2c1	x	-19.4%	x	-4.2%	x
NC1CCCCC1N=Cc1c(O)n(Cc2ccc(F)cc2)c(=O)[nH]c1=O (stereo not drawn)	-6.4%	-18.7%	-14.7%	-19.9%	-4.9
Cc1ccc(Cl)cc1N1CCN(C(=O)c2cn(C)c(=O)c3c2c2ccccc2n3C)CC1	-0.7%	18.4µM*	1.8%	u	-68.5*
O=C1NC(=O)C(=Cc2ccco2)C(=O)N1	-6.2%	-29.9%	-16.5%	u	-13.8
Cc1ccccc1N1CCN(S(=O)(=O)c2nnc(NC(=O)c3ccc(Cl)cc3)s2)CC1	x	u	x	-4.6%	x
Cc1ccccc1-n1c(/C=C/c2ccc(N(C)C)cc2)nc2ccccc2c1=O	x	13µM*	x	16.4µM*	x
O=C(/C=C/c1ccc(Cl)cc1)NC(=S)N1C[C@H]2C[C@H](C1)c1cccc(=O)n1C2	1.7%	-5.7%	-0.1%	3.5%	-18.4
Cc1nn2c(=O)cc(COC(=O)c3ccccc3NC(=O)c3cccs3)nc2s1	x	10.3µM*	x	9.2µM*	x
CCN1C[C@@]2(OC(=O)c3ccccc3NC(C)=O)CCC(OC)[C@@]34C5CC6C(OC)C[C@@](O)(C(CC23)[C@@H]14)C5(O)C6OC (stereo partly drawn)	x	4.4%	x	-2.6%	x
CCOP(=O)(OCC)c1nc(-c2ccccc2)oc1NCc1ccccc1	4.4%	u	-0.8%	u	-24.8
Cc1ccc(Cn2cccc(C(=O)Nc3cc(C)on3)c2=O)cc1	x	-5.4%	x	-23.6%	x
CN(C(=O)CSc1nc2ccc(NC(=O)COc3ccc(Cl)cc3)cc2s1)c1ccccc1	x	10.3µM*	x	13µM*	x
S=C1Nc2ccccc2Sc2ccccc21	-2.0%	-10.7%	-15.8%	11.1%	14.2
COc1cc(Cl)c(C)cc1NC(=O)CCCn1c(=O)oc2ccccc21	-2.2%	u	0.7%	-22.8%	0.0
CN(C)CCc1c[nH]c2cccc(OP(=O)(O)O)c12	x	3.2%[92.5 µM]	x	9.9%[92.5 µM]	x
CC1COC2N=C(N[N+](=O)[O-])NC2O1 (stereo not drawn)	18.0%	u	19.8%	-5.5%	0.9
CN1[C@H](CC(=O)c2ccccc2)CCC[C@H]1C[C@H](O)c1ccccc1	x	-25.1%	x	-1.8%	x
C=CCC1(CN2CCCCCC2=O)C(=O)NC(=O)NC1=O	-1.3%	8.5%	11.3%	-2.0%	11.8
CCOc1ccc(S(=O)(=O)N(C)c2ccc(OCC(=O)N3c4ccc(C)cc4C4CN(C)CCC43)cc2)cc1 (stereo not drawn)	u	u	x	u	-50.4*
Cn1c(=O)oc2cc(NC(=O)CCl)ccc21	u	23.1µM*	u	13µM*	-80.0*
COC(=O)C1=C(c2ccc(S(C)(=O)=O)cc2)C[C@@H]2CC[C@H]1N2C(=O)NCc1ccc(C(F)(F)F)cc1	-4.2%	u	-1.4%	-27.5%	6.8
SMILES	HT1080 IDH1KD tx	DT40 TDP1 no CPT	HT1080NT lethal	DT40 TDP1 CPT	IL1B secr inh
Cc1ccc2c(Cl)cc(Cl)c(O)c2n1	8.2µM*	3.26µM*!	-24.4%	2.91µM*!	-94.3*
CCOC(=O)C1C(C=C(C)C)C1(C)C (stereo not drawn)	x	17.5%	x	-5.4%	x
COc1ccc(C)cc1NC(=O)N(Cc1ccc2c(c1)OCO2)C1CCN(Cc2ccccc2)CC1	x	5.17µM*	x	u	x
CCOP(=O)(OCC)c1nc(-c2cccc3ccccc23)oc1N1CCOCC1	-13.2%	10.3µM*	-11.3%	u	-72.9*
Cc1cc(OC(=O)c2ccco2)c2c3c(c(=O)oc2c1)CCCC3	2.0%	10.3µM*	0.6%	11.6µM*	-25.0
CC(=NCc1cccnc1)c1c(O)n(-c2ccccc2C)c(=O)[nH]c1=O	4.5%	2.0%	10.3%	3.2%	-4.1
C[C@@H]1[C@H]2Cc3ccc(O)cc3[C@]1(C)CCN2C	x	-10.7%[166 µM]	x	-0.7%[166 µM]	x
COc1ccc(-c2cc(-c3ccccc3)[n+](C)c(-c3ccccc3)c2)cc1	14.6µM*	0.581µM*	u	1.03µM*	-90.3*
CCCOc1ccc(C(=O)Nc2ccc(-c3cc4ccccc4oc3=O)c(C)c2)cc1	x	5.17µM*	x	10.3µM*	x
CC(C)c1ccccc1OCC(=O)N1CCCN(C)CC1	9.6%	12.9%	14.8%	24.3%	-19.8
CN1CCN(c2c(F)cc([N+](=O)[O-])c(N)c2Br)CC1	-18.8%	u	-2.8%	7.9%	u
COc1ccc(-n2nnnc2C(CCSC)N2CCC3(CC2)C(=O)NCN3c2ccccc2)cc1 (stereo not drawn)	-17.4%	u	-8.7%	u	-15.6
CCN1CCN(c2cc(N3CCCC3)c([N+](=O)[O-])cc2F)CC1	7.5%	29.1µM*	-5.3%	u	-6.6
N#Cc1ccccc1Cn1cc(C(=O)c2ccccc2F)c2ccccc21	-1.0%	u	0.0%	u	-3.7
C/C(=N\N1CCN(C)CC1)c1c(O)[nH]c(=O)[nH]c1=O	0.6%	9.9%	9.0%	7.0%	6.1
CN1C(=O)C(=Cc2sc(=O)n(-c3ccccc3)c2N(C)C)C(=O)N(C)C1=O	u	u	u	16.4µM*	-97.4*
CCc1cccc(NC(=O)Cn2c(=O)oc3cc(S(=O)(=O)N4CCOCC4)ccc32)c1	-0.1%	14.6µM*	5.0%	23.1µM*	4.3
Cc1cccc(C)c1OP(N)(=O)OCC(F)(F)F (stereo not drawn)	3.9%	13.7%	10.7%	1.9%	12.0
Cc1cc(OCC(=O)NCc2ccncc2)c2c3c(c(=O)oc2c1)CCCC3	10.8%	u	12.1%	u	-0.8
CC(C)=CCc1c(O)cc2c(c1O)C(=O)CC(c1ccc(O)cc1)O2 (stereo not drawn)	0.7%	23.1µM*	-0.4%	16.4µM*	26.4
